# Data reported in PubChem BioAssay (EPA / NIEHS).
# Results filed as inconclusive are left out. Calls of active or inactive are those of the source. How the source made its calls, unless noted: active means hit-call score of the fitted dose curve at least 0.9, where 1 is the maximum; inconclusive means response in the unintended direction; inactive means score below 0.9.
# How the values were obtained:
# [1] = Tanguay_ZF_120hpf_PE_legacy: (Legacy) Oregon State University Tanguay Lab 120 Hour Post-fertilization zebrafish Assay for Pericardial Edema (AID 2283640);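 on AC50: potency for increased incidence of pericardial edema versus DMSO baseline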
# Outline: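 Scoring was binary, by brightfield microscopy at 120 hpf, and skipped where mortality occurred. Wild-type embryos were kept under sealed, foil-covered static exposure at 28C in 0.64% (vol/vol) DMSO.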
# [2] = Tanguay_ZF_120hpf_BRAI_legacy: (Legacy) Oregon State University Tanguay Lab 120 Hour Post-fertilization zebrafish Assay for Brain Malformation (AID 2283641)
# Outline: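 Binary brightfield scoring of brain malformation at 120 hpf in Tropical 5D larvae held under static exposure at 28C (0.64% v/v DMSO), non-mortality endpoints skipped if dead. Positive control: 5uM trimethyltin chloride; fit versus DMSO.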
# [3] = Tanguay_ZF_120hpf_SOMI_legacy: (Legacy) Oregon State University Tanguay Lab 120 Hour Post-fertilization zebrafish Assay for Somite Malformation (AID 2283647)
# Outline: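 Binary somite-defect scoring at 120 hpf, omitted for embryos that died, in wild-type (Tropical 5D) zebrafish with chorion removed by pronase at 4 hpf; static exposure began 6 hpf, single embryos per well, 28C, 0.64% DMSO; fitted positive versus DMSO.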
# [4] = Tanguay_ZF_120hpf_CFIN_legacy: (Legacy) Oregon State University Tanguay Lab 120 Hour Post-fertilization zebrafish Assay for Caudal Fin Malformation (AID 2283649)
# Outline: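 Binary brightfield scoring of caudal fin defects at 120 hpf after static, light-shielded exposure at 28C from 6 hpf. Tropical 5D embryos, chorion removed with pronase at 4 hpf, final DMSO 0.64%.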
# [5] = Tanguay_ZF_120hpf_CIRC_legacy: (Legacy) Oregon State University Tanguay Lab 120 Hour Post-fertilization zebrafish Assay for Circulatory Malformation (AID 2283651)
# Outline: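 Static exposure, 6–120 hpf, 28C, sealed and dark; one dechorionated 5D embryo/well; DMSO 0.64% v/v final. Binary circulation endpoint by brightfield; dead embryos not scored.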
# [6] = Tanguay_ZF_120hpf_SWIM_legacy: (Legacy) Oregon State University Tanguay Lab 120 Hour Post-fertilization zebrafish Assay for Swim Bladder Malformation (AID 2283654);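 further: swim bladder malformation in each larva scored yes or no under brightfield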
# Outline: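 Static waterborne exposure of single dechorionated Tropical 5D zebrafish embryos, 6–120 hpf, 28C, 0.64% DMSO final. Read-out: swim bladder malformation, present/absent, relative to DMSO negative control; trimethyltin chloride 5uM served as positive control.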
# [7] = Tanguay_ZF_120hpf_TRUN_legacy: (Legacy) Oregon State University Tanguay Lab 120 Hour Post-fertilization zebrafish Assay for Truncated Body (AID 2283655)
# Outline: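 Binary presence/absence of truncated body is recorded at 120 hpf by brightfield, with non-mortality endpoints skipped after death. Exposure is static from 6 hpf in sealed dark plates at 28C, using dechorionated wild-type zebrafish, 0.64% DMSO.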
# [8] = Tanguay_ZF_120hpf_NC_legacy: (Legacy) Oregon State University Tanguay Lab 120 Hour Post-fertilization zebrafish Assay for Notochord and Tail Malformation (AID 2283656)
# Outline: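 Binary notochord-distortion calls, made by brightfield inspection, form the read-out; activity is fitted in the positive direction against DMSO. Exposure ran statically from 6 to 120 hpf at 28C with 0.64% DMSO.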
# [9] = Tanguay_ZF_120hpf_OTIC_legacy: (Legacy) Oregon State University Tanguay Lab 120 Hour Post-fertilization zebrafish Assay for Otic Vesicle Malformation (AID 2283639)
# Outline: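 Brightfield scoring at 120 hpf, binary present/absent; DMSO negative control, 5uM trimethyltin chloride positive control. Static exposure at 28C, final DMSO 0.64% (vol/vol). Dead embryos not scored for malformation.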
# [10] = Tanguay_ZF_120hpf_PIG_legacy: (Legacy) Oregon State University Tanguay Lab 120 Hour Post-fertilization zebrafish Assay for Pigmentation Malformation (AID 2283650)
# Outline: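 Endpoint is incidence of abnormal pigmentation at 120 hpf in dechorionated 5D zebrafish exposed singly from 6 hpf at 28C, DMSO vehicle at 0.64%. Embryos dying by 24 or 120 hpf are excluded from scoring.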
# [11] = test system: Thyroperoxidase (TPO), gene 54314; assay: CCTE_Simmons_AUR_rTPO: CCTE's Amplex UltraRed Assay for Thyroperoxidase (TPO) Inhibition, Simmons Lab (AID 2283662);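 on AC50: potency for loss of signal meaning inhibition of peroxidase activity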
# Outline: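 Endpoint is decreased Amplex UltraRed fluorescence after a 30-min, 37C reaction of rat thyroid microsomes with 300 uM H2O2. Eight test concentrations (5 nM–87.5 uM final) in 0.5% DMSO, three biological replicates each.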
# [12] = read-out: solute carrier (SLC22A6), SLC22A6 (gene 9356); assay: LTEA_HepaRG_SLC22A6: Life Technologies and Expression Analysis (LTEA) Assay for solute carrier (SLC22A6) using HepaRG (AID 2283653; active means hit-call score of the fitted dose curve at least 0.9, where 1 is the maximum; inactive means score below 0.9); conditions: mRNA level, 48 h; actives raise or lower the signal
# Outline: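 SLC22A6 transcript was measured by TaqMan qRT-PCR, normalized to three housekeeping genes, after 48 h duplicate exposure of HepaRG cells (100 uM top, half-log steps, 0.5% DMSO); bidirectional fit against vehicle.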
# [13] = read-out: solute carrier (SLC10A1), SLC10A1 (gene 6554); assay: LTEA_HepaRG_SLC10A1: Life Technologies and Expression Analysis (LTEA) Assay for solute carrier (SLC10A1) using HepaRG (AID 2283657; active means hit-call score of the fitted dose curve at least 0.9, where 1 is the maximum; inactive means score below 0.9); conditions: mRNA level, 48 h; actives raise or lower the signal
# Outline: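 Cryopreserved HepaRG cells are thawed, plated and cultured 48 h; medium is then switched to serum-free induction medium and chemicals added (8 points, max 100 uM, 0.5% DMSO). After 48 h, RNA is isolated and SLC10A1 quantified by qRT-PCR.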
# [14] = read-out: matrix metalloproteinase-1 (MMP1), MMP1 (gene 4312); assay: LTEA_HepaRG_MMP1: Life Technologies and Expression Analysis (LTEA) Assay for matrix metalloproteinase-1 (MMP1) using HepaRG (AID 2283658; active means hit-call score of the fitted dose curve at least 0.9, where 1 is the maximum; inactive means score below 0.9); conditions: mRNA level, 48 h; actives raise or lower the signal
# Outline: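 qRT-PCR (TaqMan, Fluidigm arrays) of MMP1 transcript, normalized against three housekeeping genes and fitted in both directions relative to 0.5% DMSO vehicle. Human HepaRG cultures received duplicate 48 h exposures across 8 points, highest 100 uM with half-log steps.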
# [15] = Tanguay_ZF_120hpf_PFIN_legacy: (Legacy) Oregon State University Tanguay Lab 120 Hour Post-fertilization zebrafish Assay for Pectoral Fin Malformation (AID 2283648);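 further: each larva judged yes or no for fin defect by brightfield with dead larvae skipped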
# Outline: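 Scoring of pectoral fin malformation was binary, made at 120 hpf on larvae exposed statically from 6 hpf after enzymatic chorion removal. Activity was fitted upward relative to DMSO controls at 0.64% (vol/vol).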
# [16] = read-out: ABC Transporter (ABCB1), ABCB1 (gene 5243); assay: CLD_ABCB1_6hr: CellzDirect (CLD) Gene Expression Assay for ABC Transporter (ABCB1) at 6 hours (AID 2283659);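 further: hits raise ABCB1 transcript above the DMSO vehicle baseline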
# Outline: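 ABCB1 transcript measured by quantitative nuclease protection assay, chemiluminescent read-out, 6 h after dosing human hepatocyte cultures (0.2% DMSO vehicle, daily redosing). Activity fitted as increase over DMSO baseline; cytotoxicity flagged by phase-contrast morphology.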
# [17] = read-out: xenobiotic metabolism (CYP1A1), CYP1A1 (gene 1543); assay: CLD_CYP1A1_6hr: CellzDirect (CLD) Gene Expression Assay for xenobiotic metabolism (CYP1A1) at 6 hours (AID 2283661)
# Outline: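 Read-out 6 h post-dose: qNPA chemiluminescent quantitation of transcript induction against 0.2% DMSO. Cells were cultured primary human hepatocytes from two separate donor preparations; phase-contrast morphology annotated apparent cytotoxicity.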
# [18] = read-out: xenobiotic metabolism (CYP1A2), CYP1A2 (gene 1544); assay: CLD_CYP1A2_6hr: CellzDirect (CLD) Gene Expression Assay for xenobiotic metabolism (CYP1A2) at 6 hours (AID 2283663)
# Outline: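 mRNA levels quantified by quantitative nuclease protection assay with chemiluminescence, 6 h after dosing human primary hepatocyte cultures (two donors) across several concentrations, vehicle 0.2% DMSO. Induction fitted upward versus DMSO; phase-contrast cytotoxicity annotated.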
# [19] = read-out: xenobiotic metabolism (CYP2C9), CYP2C9 (gene 1559); assay: CLD_CYP2C9_6hr: CellzDirect (CLD) Gene Expression Assay for xenobiotic metabolism (CYP2C9) at 6 hours (AID 2283664)
# Outline: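 Readout is qNPA chemiluminescence of CYP2C9 mRNA, taken 6 h after dosing of cultured human liver primary cells at several concentrations. Activity is the increase over 0.2% DMSO baseline. Morphology-based cytotoxicity flagged yes/no.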
smiles,measurement,setting,value
ClC(Cl)=C(c1ccc(Cl)cc1)c1ccc(Cl)cc1,outcome,[1],inactive
same,outcome,[2],inactive
same,outcome,[3],inactive
same,outcome,[4],inactive
same,outcome,[5],inactive
same,outcome,[6],inactive
same,outcome,[7],inactive
same,outcome,[8],inactive
c1ccc(-c2ccccc2)cc1,outcome,[9],inactive
same,outcome,[1],inactive
same,outcome,[3],inactive
same,outcome,[10],inactive
same,outcome,[6],inactive
same,outcome,[7],inactive
same,outcome,[11],inactive
COc1ccc(O)c(C(C)(C)C)c1,outcome,[1],inactive
same,outcome,[2],inactive
same,outcome,[3],inactive
same,outcome,[4],inactive
same,outcome,[10],inactive
same,outcome,[6],inactive
same,outcome,[7],inactive
same,outcome,[8],inactive
same,AC50,[11],0.701 µM (active)
C[C@]12CCC(=O)C=C1CC[C@@H]1[C@@H]2CC[C@]2(C)C(=O)CC[C@@H]12,AC50,[1],36.3 µM (active)
same,AC50,[2],49.8 µM (active)
same,outcome,[3],inactive
same,AC50,[4],40.4 µM (active)
same,AC50,[10],43.9 µM (active)
same,outcome,[5],inactive
same,outcome,[6],inactive
same,outcome,[7],inactive
same,outcome,[8],inactive
same,outcome,[11],inactive
COS(=O)(=O)OC,outcome,[9],inactive
same,outcome,[1],inactive
same,outcome,[3],inactive
same,outcome,[10],inactive
same,outcome,[5],inactive
same,outcome,[12],inactive
same,outcome,[6],inactive
same,outcome,[7],inactive
same,outcome,[13],inactive
same,outcome,[14],inactive
same,AC50,[11],27 µM (active)
CCSC(=O)N(CC)C1CCCCC1,outcome,[9],inactive
same,outcome,[2],inactive
same,outcome,[3],inactive
same,outcome,[15],inactive
same,outcome,[4],inactive
same,outcome,[10],inactive
same,outcome,[5],inactive
same,outcome,[6],inactive
same,outcome,[7],inactive
same,outcome,[16],inactive
same,outcome,[17],inactive
same,outcome,[18],inactive
same,outcome,[19],inactive
O=S(=O)(O)C(F)(F)C(F)(F)C(F)(F)C(F)(F)C(F)(F)C(F)(F)F,outcome,[9],inactive
same,AC50,[2],14.9 µM (active)
same,outcome,[3],inactive
same,outcome,[10],inactive
same,outcome,[5],inactive
same,outcome,[6],inactive
same,outcome,[7],inactive
same,outcome,[8],inactive
CCOC(=O)C(O)(c1ccc(Cl)cc1)c1ccc(Cl)cc1,outcome,[9],inactive
same,outcome,[1],inactive
same,outcome,[2],inactive
same,outcome,[4],inactive
same,outcome,[10],inactive
same,outcome,[6],inactive
same,outcome,[7],inactive
O=S(=O)(O)C(F)(F)C(F)(F)C(F)(F)C(F)(F)F,outcome,[10],inactive
same,outcome,[6],inactive
same,outcome,[7],inactive
Sc1ccccc1,outcome,[11],inactive
CC(C)(O)C(=O)Nc1ccc([N+](=O)[O-])c(C(F)(F)F)c1,AC50,[1],23.2 µM (active)
same,outcome,[2],inactive
same,outcome,[3],inactive
same,outcome,[15],inactive
same,outcome,[10],inactive
same,outcome,[5],inactive
same,outcome,[6],inactive
same,AC50,[7],22.1 µM (active)
CCCCCCCCCc1ccc(O)cc1,outcome,[9],inactive
same,outcome,[1],inactive
same,outcome,[3],inactive
same,outcome,[4],inactive
same,outcome,[10],inactive
same,outcome,[12],inactive
same,outcome,[6],inactive
same,outcome,[7],inactive
same,outcome,[13],inactive
same,outcome,[14],inactive
same,AC50,[11],10.5 µM (active)
CC(c1ccc(O)cc1)(c1ccc(O)cc1)c1ccc(O)cc1,outcome,[9],inactive
same,outcome,[2],inactive
same,outcome,[3],inactive
same,outcome,[4],inactive
same,outcome,[10],inactive
same,outcome,[5],inactive
same,outcome,[6],inactive
same,outcome,[7],inactive
same,AC50,[11],1.41 µM (active)
CCC(C)(c1ccc(O)cc1)c1ccc(O)cc1,AC50,[1],43.4 µM (active)
same,AC50,[2],50.6 µM (active)
same,AC50,[3],46.4 µM (active)
same,outcome,[4],inactive
same,AC50,[10],43.2 µM (active)
same,AC50,[5],42.7 µM (active)
same,AC50,[6],43.1 µM (active)
same,AC50,[7],46.6 µM (active)
same,AC50,[11],1.86 µM (active)
C[C@]12CCC(=O)C=C1CC[C@@H]1[C@@H]2CC[C@@]2(C)[C@H]1CC[C@]2(C)O,outcome,[9],inactive
same,outcome,[2],inactive
same,outcome,[3],inactive
same,outcome,[4],inactive
same,outcome,[10],inactive
same,outcome,[5],inactive
same,outcome,[6],inactive
same,outcome,[7],inactive
Cc1cccc(C)c1N,outcome,[1],inactive
same,outcome,[4],inactive
same,outcome,[10],inactive
same,outcome,[5],inactive
same,outcome,[6],inactive
same,outcome,[7],inactive
Clc1ccc(C(c2ccccc2Cl)C(Cl)(Cl)Cl)cc1 (stereo not drawn),outcome,[9],inactive
same,outcome,[1],inactive
same,outcome,[2],inactive
same,outcome,[4],inactive
same,outcome,[10],inactive
same,outcome,[5],inactive
same,outcome,[6],inactive
same,outcome,[7],inactive
Oc1ccc(Cl)cc1Cl,outcome,[9],inactive
same,outcome,[1],inactive
same,outcome,[3],inactive
same,outcome,[4],inactive
same,outcome,[10],inactive
same,outcome,[6],inactive
same,outcome,[7],inactive
